Screens (PubChem BioAssay)
HEK293 tox – cytotoxic in the GLP-1 receptor inverse agonist counter-screen. HEK293 cAMP-luciferase reporter cells, luminescence, 24 h. Potency, µM (doses to about 38.3 µM), most hits filed as inhibitors. 410,000 tested, 0.13% active;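 further: loss of luciferase light is scored as toxicity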
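Here, cytotoxicity is scored as loss of luminescence. The MLSMR collection was tested on cells seeded in medium containing 10% Nu serum, with a 24 hr compound exposure preceded by 12 hours of culture.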
GLP1R inv ag – GLP-1 receptor (human) inverse agonism; AID 624417; HEK293 GLP-1R CRE-luciferase, luminescence, 24 h; GLP-1R form is constitutively active; P43220; 410,000 tested, 1.6% active; Potency, µM (top dose mostly 38.3 µM), actives largely listed as inhibitors; further: nearly all actives have a fitted effect of over 55% in size
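Using stably transfected HEK293 (constitutively active GLP-1R, cAMP-luciferase reporter), compounds were incubated 24 hr and luciferase measured by luminescence.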
GLP-1R agonist – GLP-1 receptor (human) agonism. P43220. HEK293 GLP-1R CRE-luciferase, luminescence, 4-6 h; cells express a hypersensitive GLP-1R form. Potency, µM (series often up to 45.6 µM), usual class: activators. 380,000 tested, 0.007% active. AID 624172
TSHR antagonist – human thyrotropin receptor antagonism | AID 504810 | activity change, negative = inhibition, % at 11.5 µM | 330,000 tested, 0.2% active | TSHR-expressing cells, TSH-stimulated cAMP HTRF, 2 h; hits give low values;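 active means activity change below a set negative limit, meaning inhibition stronger than a set level, cut at about -70% in these data; inconclusive means activity change between two set negative limits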
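Cell-based HTRF cAMP assay; TSHR cells + compound, TSH EC80 (4nM final), 2 h, 37 deg C. Lysis with anti-cAMP cryptate and cAMP-d2, 30 min RT, read 665/620 nm.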
PTHR1 ag – agonists of human PTHR1 parathyroid hormone receptor; Q03431; HEK293 GP2 PTHR1 cells, GloSensor cAMP luminescence, 1 h; Potency, µM (titrated, usually from 115 µM), actives largely listed as activators; 410,000 tested, 0.075% active; further: nearly all actives have a fitted effect of over 55% in size
Target sequence (Q03431 whole entry, looked up): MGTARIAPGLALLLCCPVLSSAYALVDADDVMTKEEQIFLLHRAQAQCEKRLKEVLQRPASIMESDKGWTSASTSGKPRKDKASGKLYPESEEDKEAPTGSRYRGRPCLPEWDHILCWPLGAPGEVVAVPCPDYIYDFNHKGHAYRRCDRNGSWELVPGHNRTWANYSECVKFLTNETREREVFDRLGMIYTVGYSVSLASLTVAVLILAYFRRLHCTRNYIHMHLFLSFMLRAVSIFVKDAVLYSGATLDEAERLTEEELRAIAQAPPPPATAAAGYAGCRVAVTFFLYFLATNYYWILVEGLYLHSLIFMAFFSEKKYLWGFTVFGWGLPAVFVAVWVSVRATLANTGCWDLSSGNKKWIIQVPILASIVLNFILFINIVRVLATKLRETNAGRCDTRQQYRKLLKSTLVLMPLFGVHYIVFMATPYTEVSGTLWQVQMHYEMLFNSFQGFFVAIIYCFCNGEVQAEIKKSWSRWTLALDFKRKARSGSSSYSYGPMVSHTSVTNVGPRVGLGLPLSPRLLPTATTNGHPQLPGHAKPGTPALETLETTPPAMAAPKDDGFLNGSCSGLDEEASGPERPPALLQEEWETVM
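HEK-293-derived GP2 cells expressing PTHR1 and a GloSensor cAMP reporter, 3,000/well, plated overnight, given luciferin plus IBMX (each 0.5 mM as added) for 1 h at 37 °C, then compound for 1 h at 37 °C. Luminescence was read after 15 min at room temperature.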
Of the large screens only hits and unclear results are named; the others gave an inactive call. Rows were chosen to be rich in hits. Some 1.8% of all compounds tested hit in one or more screens of this group. Unless noted, the call rests on the fitted dose curve; in most records, active means well fitted curve in the direction sought with a large enough effect; inconclusive means small, poorly fitted or top-dose-only effect, or another doubt; inactive means no such curve, though single readings can be large; an effect the other way counts as inactive or inconclusive.

O=[N+]([O-])c1c(Nc2ccccc2O)cc(Cl)c2nonc12	HEK293 tox inconclusive, GLP1R inv ag inconclusive, TSHR antagonist -76.5
COc1ccc(CCn2c(SCCN3CCCCC3)nc3ccccc3c2=O)cc1OC	GLP1R inv ag inconclusive
CC(CNC(=O)C1CCN(Cc2cc3ccccc3n2Cc2ccccc2)CC1)c1ccccc1 (centres undefined)	GLP1R inv ag 10µM (no result: GLP-1R agonist, TSHR antagonist)
CCOc1cc(CNc2ccc3c(c2)OCCO3)cc(Br)c1OCC	GLP1R inv ag 2.2µM
Cc1nc2nc(NC(=O)c3ccc(F)cc3)[nH]n2c(=O)c1Cc1ccccc1	none (no result: GLP-1R agonist, TSHR antagonist)
CCc1ccc(NC(=O)Cn2c(=O)n(Cc3nc(-c4ccccc4)no3)c(=O)c3cc4c(cc32)OCO4)cc1	none (no result: GLP-1R agonist, TSHR antagonist)
N#Cc1ccccc1Cn1c(SCC(=O)Nc2ccc(F)cc2)nc2ccccc21	none (no result: GLP-1R agonist, TSHR antagonist)
O=C1/C(=C/c2cccc(Br)c2)SC(=S)N1CCC(=O)N(CCO)c1ccccc1	GLP1R inv ag 11µM
O=C(NCc1cccc(Cl)c1)c1cnn2c1NC(c1ccco1)CC2C(F)(F)F (centres undefined)	none
S=C(NCc1ccccc1)C(=S)NCc1ccccc1	GLP1R inv ag 10µM (no result: TSHR antagonist)
COc1ccccc1N1CCN(C(=O)c2cnc(N3CCOCC3)c3ccccc23)CC1	GLP1R inv ag inconclusive (no result: GLP-1R agonist, TSHR antagonist)
Cc1ccc(OCc2nnc(SCC(=O)C(C)(C)C)n2Cc2ccco2)cc1	GLP1R inv ag 2µM
COC(=O)c1c(NC(=O)CSc2nnc(-c3ccco3)n2Cc2ccccc2)sc(C)c1C	GLP1R inv ag 13µM
CC1=C(C(=O)OCc2ccc3c(c2)OCO3)C(c2ccccc2)NC(=O)N1 (centres undefined)	HEK293 tox inconclusive, GLP1R inv ag 3.2µM
COc1ccc(NC(=O)C2CCN(C3=NS(=O)(=O)C(c4ccc(C)c(C)c4)=C3C)CC2)cc1OC	none (no result: GLP-1R agonist, TSHR antagonist)
COc1cc(C=O)ccc1OCCCOc1ccccc1C(=O)O	GLP1R inv ag 2.2µM
Cc1ccc(Cl)cc1N1CCN(C(=O)c2cc(S(=O)(=O)N3CCCCCC3)cn2C)CC1	GLP1R inv ag inconclusive (no result: TSHR antagonist)
CC(C)CCN1C(=O)N(c2ccccc2)C(=O)C1CC(=O)Nc1ccc(Cl)cc1 (centres undefined)	GLP1R inv ag 10µM (no result: GLP-1R agonist, TSHR antagonist)
CCC(C)(C)OC(=O)N[C@@H](Cc1c[nH]c2ccccc12)C(=O)N[C@@H](CCSC)C(=O)N[C@@H](CC(=O)O)C(=O)N[C@@H](Cc1ccccc1)C(N)=O	none (no result: HEK293 tox, GLP1R inv ag, TSHR antagonist, PTHR1 ag)
Cc1ccc(C(=O)N2CCc3cc(CNC(=O)COc4ccccc4)ccc32)cc1	GLP1R inv ag inconclusive (no result: GLP-1R agonist, TSHR antagonist)
Cc1ccccc1NC(=O)c1c(Cl)nc(C)c(Cl)c1C	none
O=C(COc1ccc(-c2ccccc2)cc1)N/N=C/c1cccnc1	none
COCCCn1c(-c2ccc(S(=O)(=O)N3CCOCC3)cc2)csc1=Nc1ccccc1	none
CCOc1cccc(C2c3[nH]c4ccccc4c3CCN2C(=O)c2ccccc2F)c1 (centres undefined)	GLP1R inv ag 5.6µM (no result: GLP-1R agonist, TSHR antagonist)
O=C(c1cnc(N2CCN(c3ccccn3)CC2)c2ccccc12)N1CCN(c2cccc(Cl)c2)CC1	GLP1R inv ag 2.2µM
CCCN(C(=O)c1cc2c(=O)n(CC)c3ccccc3c2s1)c1ccccc1F	none (no result: TSHR antagonist)
COc1ccc(CC(=O)N2CCc3c([nH]c4ccccc34)C2c2ccc(SC)cc2)cc1 (centres undefined)	GLP1R inv ag inconclusive (no result: GLP-1R agonist, TSHR antagonist)
O=C(c1ccc2[nH]c3c(c2c1)CCCC3)N1CCN(c2ccc(F)cc2)CC1	GLP1R inv ag inconclusive
COc1ccc(CNC(=O)c2ccc(CNS(=O)(=O)c3ccc(F)cc3)cc2)cc1	none (no result: GLP-1R agonist, TSHR antagonist)
COc1ccccc1C(=O)Nc1ccccc1OCc1cc(=O)n2c(C)csc2n1	none (no result: TSHR antagonist)
COc1cc([C@@H]2c3cc4c(cc3[C@@H](O[C@@H]3O[C@H]5CO[C@H](C)O[C@H]5[C@H](O)[C@@H]3O)[C@H]3COC(=O)[C@H]23)OCO4)cc(OC)c1OP(=O)(O)O	none (no result: HEK293 tox, GLP1R inv ag, TSHR antagonist, PTHR1 ag)
O=C(Nc1cccc(Cl)c1)Nc1nnc(-c2ccncc2)s1	GLP1R inv ag inconclusive, TSHR antagonist -73
